Laboratory results from the supplement of paper PMC7366291.
Structures can show the parent of a compound that is named as a salt. ± gives the standard deviation of the averaged measurements.

tested on: Danio rerio Tg(wt1b:EGFP) embryo, pronephros; experiment: pronephric angle neck segment to proximal convoluted tubule (mean of left and right), fold change vs DMSO control; higher = larger pronephric angle; conditions: 25 µM; exposure: 24-48 hpf
In short: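 Using a Fiji macro, distances and angles were calculated from 16 reference points set by hand on maximum projections of pronephroi imaged dorsally (470 nm, 10 z-slices) in agarose-filled 96-well plates. The dechorionated Tg(wt1b:EGFP) zebrafish embryos had received 25 μM compound in 0.5% DMSO in HEPES-buffered E3 with 0.003% PTU from 24 to 48 hpf at 28.5°C. Values more than 2 SD from a feature's mean were excluded. Each feature appears as a fold change over the mean of DMSO-treated embryos from the same day.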

Structure (SMILES) | pronephric angle neck segment
CO[C@]12C[C@@H](COC(=O)c3cncc(Br)c3)CN(C)[C@@H]1Cc1cn(C)c3cccc2c13 [Nicergoline] | 0.966 ± 0.028
COc1ccc(CN2CCNCC2)c(OC)c1OC [Trimetazidine dihydrochloride] | 0.982 ± 0.044
CC(C)(C)NCC(O)c1ccccc1Cl (stereo unspecified) [Tulobuterol] | 1.01 ± 0.039
CC[C@@H](C(N)=O)N1CCCC1=O [Levetiracetam] | 1.011 ± 0.0044
C=CC[C@]1(O)CC[C@H]2[C@@H]3CCC4=CC(=O)CCC4=C3C=C[C@@]21C [Altrenogest] | 0.981 ± 0.072
CN[C@@H]1[C@@H](O)[C@@H](O[C@@H]2[C@@H](O)[C@H](O[C@H]3O[C@H](CN)CC[C@H]3N)[C@@H](N)C[C@H]2N)OC[C@]1(C)O.CN[C@@H]1[C@@H](O)[C@@H](O[C@@H]2[C@@H](O)[C@H](O[C@H]3O[C@H]([C@@H](C)N)CC[C@H]3N)[C@@H](N)C[C@H]2N)OC[C@]1(C)O.CN[C@@H]1[C@@H](O)[C@@H](O[C@@H]2[C@@H](O)[C@H](O[C@H]3O[C@H]([C@@H](C)NC)CC[C@H]3N)[C@@H](N)C[C@H]2N)OC[C@]1(C)O [Gentamicine sulfate] | 1.01 ± 0.029
COc1ccc(CCN)cc1OC [Homoveratrylamine] | 0.972 ± 0.021
COc1ccc2c(c1)[C@]13CCCC[C@@H]1[C@H](C2)N(C)CC3 [Dextromethorphan hydrobromide monohydrate] | 1.04 ± 0.036
c1ccc2c(c1)OCC(C1=NCCN1)O2 (stereo unspecified) [Idazoxan hydrochloride] | 1.02 ± 0.021
O=C(NCNC(=O)NC1C(=O)NC(=O)N1CO)NC1C(=O)NC(=O)N1CO (stereo unspecified) [Imidurea] | 1.058 ± 0.0052
O=P1(NCCCl)OCCCN1CCCl (stereo unspecified) [Ifosfamide] | 1.06 ± 0.023
